# Results from PubChem BioAssay (EPA / NIEHS).
# Records with an inconclusive call do not appear. Calls of active or inactive are those of the source. Rule for the calls: active = hit-call score of the fitted dose curve at least 0.9, where 1 is the maximum; inconclusive = response in the unintended direction; inactive = score below 0.9.
# Target: Estrogen receptor (Homo sapiens) + Estrogen receptor beta (Homo sapiens) (UniProt P03372+Q92731)
# Assay: OT_ER_ERaERb_1440: Odyssey Thera (OT) 24-hour HEK293T Protein-Complementation Assay for Estrogen Receptor-alpha/-beta Homodimer (AID 2283356);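 note: hits raise reporter fluorescence and both agonists and antagonists give an increase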
# Method: OT_ER_ERaERb_1440 is a cell-based assay that uses HEK293T, a human kidney cell line, with measurements taken at 24 hours after chemical dosing in a 384-well plate.OT_ER_ERaERb_1440 is one of one assay component(s) measured or calculated from the OT_ER_ERaERb_1440 assay. It is designed to make measurements of protein fragment complementation, a form of binding reporter, as detected with fluorescence intensity signals by Protein-fragment Complementation technology.Data from the assay component OT_ER_ERaERb_1440 was analyzed into 1 assay endpoint. This assay endpoint, OT_ER_ERaERb_1440, was analyzed in the positive analysis fitting direction relative to DMSO as the negative control and baseline of activity. Using a type of binding reporter, measures of receptor for gain-of-signal activity can be used to understand the binding at the pathway-level as they relate to the gene ESR1 and ESR2. Furthermore, this assay endpoint can be referred to as a primary readout, because the performed assay has only produced 1 assay endpoint. To generalize the intended target to other relatable targets, this assay endpoint is annotated to the nuclear receptor intended target family, where the subfamily is steroidal.
# Protein-fragment complementation assay, or PCA, is a method for the identification and quantification of protein-protein interactions. In the PCA, the proteins of interest ("bait" and "prey") are each covalently linked to fragments of a third protein (e.g. DHFR, which acts as a "reporter"). Interaction between the bait and the prey proteins brings the fragments of the reporter protein in close proximity to allow them to form a functional reporter protein whose activity can be measured. The OT ER alpha / ER beta assay is a heterodimer PCA of the ligand binding domain (LBD) of ER alpha (amino acids 310-547) and human ER beta (amino acids 263-489) stably expressed in HEK293T cells. […] Fluorescent signal in the basal state of the assay is very low and is primarily punctuate and cytoplasmic. Modulation of this assay is quantified as an increase in mean fluorescence intensity in the nucleus (for agonists) or in the nucleus and cytoplasm (antagonists) relative to vehicle controls, and can be quantified on a high content imaging device or a laser scanning cytometer. The latter instrument is favored for this assay because of the rapid mode of data acquisition, the ability to acquire data from the entire cell population in a well (as opposed to a fraction of the well on the high content devices) and the larger dynamic range typically achieved with this instrument. To assess sensitivity of the ER alpha/ER beta LBD assay to ligand, cells were treated with the ER agonist 17- beta-estradiol (E2) in 10-point concentration- response format for 24 hours and monitored response on a laser scanning plate cytometer (Acumen eX3; TTP Lab Tech).
# Estrogen receptor (Homo sapiens) + Estrogen receptor beta (Homo sapiens), sequence (P03372 whole entry, looked up): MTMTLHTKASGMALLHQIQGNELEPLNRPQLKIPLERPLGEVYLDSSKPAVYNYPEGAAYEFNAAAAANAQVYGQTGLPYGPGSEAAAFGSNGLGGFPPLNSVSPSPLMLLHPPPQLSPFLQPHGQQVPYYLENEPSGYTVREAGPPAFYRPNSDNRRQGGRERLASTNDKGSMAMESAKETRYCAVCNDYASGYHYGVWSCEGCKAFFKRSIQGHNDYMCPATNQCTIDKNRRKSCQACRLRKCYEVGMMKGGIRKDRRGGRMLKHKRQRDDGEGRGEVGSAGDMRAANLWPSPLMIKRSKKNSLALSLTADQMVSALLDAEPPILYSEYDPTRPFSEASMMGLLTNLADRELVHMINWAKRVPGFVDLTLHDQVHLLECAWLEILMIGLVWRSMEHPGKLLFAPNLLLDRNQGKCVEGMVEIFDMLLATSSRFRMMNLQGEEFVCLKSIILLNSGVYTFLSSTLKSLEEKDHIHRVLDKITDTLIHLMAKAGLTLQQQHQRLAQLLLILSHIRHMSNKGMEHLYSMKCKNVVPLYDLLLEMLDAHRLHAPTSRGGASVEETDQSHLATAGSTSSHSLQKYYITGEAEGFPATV
# Estrogen receptor (Homo sapiens) + Estrogen receptor beta (Homo sapiens), sequence (Q92731 whole entry, looked up): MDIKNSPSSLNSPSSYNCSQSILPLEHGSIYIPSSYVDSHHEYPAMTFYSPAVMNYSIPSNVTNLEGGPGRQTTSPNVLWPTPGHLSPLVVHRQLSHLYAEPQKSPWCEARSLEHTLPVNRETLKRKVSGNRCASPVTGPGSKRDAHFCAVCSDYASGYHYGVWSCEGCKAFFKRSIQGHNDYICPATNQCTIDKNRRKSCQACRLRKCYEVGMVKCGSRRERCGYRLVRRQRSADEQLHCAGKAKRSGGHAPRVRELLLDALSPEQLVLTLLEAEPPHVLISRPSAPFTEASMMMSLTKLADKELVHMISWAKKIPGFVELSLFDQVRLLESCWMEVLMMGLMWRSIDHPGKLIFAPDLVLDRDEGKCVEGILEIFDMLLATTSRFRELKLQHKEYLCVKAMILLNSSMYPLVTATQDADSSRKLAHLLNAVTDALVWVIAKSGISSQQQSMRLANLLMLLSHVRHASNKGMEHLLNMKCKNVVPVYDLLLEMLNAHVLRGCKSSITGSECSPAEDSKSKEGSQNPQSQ
Structure (SMILES),AC50,outcome
CC(Cc1ccc(O)c(O)c1)C(C)Cc1ccc(O)c(O)c1 (stereo unspecified),11.9 µM (active),–
CC/C=C\CCOC(C)=O,–,inactive
Cc1ccc(S(=O)(=O)NCl)cc1,–,inactive
C(=C(c1ccccc1)c1ccccc1)c1ccccc1,29.3 µM (active),–
CC(CCl)OP(=O)(OC(C)CCl)OC(C)CCl (stereo unspecified),–,inactive
CN(C)Cc1ccccc1O,–,inactive
O=C(OCCOCCOCCOC(=O)c1ccccc1)c1ccccc1,–,inactive
CCCCOc1ccc(N)cc1,68.7 µM (active),–
CCCCCCOC(=O)c1ccccc1,–,inactive
CCCCCCC(C)OC(=O)CCCCC(=O)OC(C)CCCCCC (stereo unspecified),–,inactive
CCCCCCOC(=O)c1ccccc1O,–,inactive
COC(=O)C1CCC(C(=O)OC)CC1 (stereo unspecified),–,inactive
CCN(Cc1cccc(S(=O)(=O)O)c1)c1ccc(C(=C2C=CC(=[N+](CC)Cc3cccc(S(=O)(=O)O)c3)C=C2)c2ccc(O)cc2S(=O)(=O)[O-])cc1,–,inactive
C1COCCN1,–,inactive
[Co],–,inactive
Cc1cc(C)cc(O)c1,–,inactive
